Measurements: PubChem BioAssay AID1159580 (chemical genetic matrix, 2015)
Where “and” joins values, the source holds several entries; their conditions need not be identical. Equal entries are not always repeated. Out of some 5,500 compounds screened, about 2,000 (36%) were called active. Not shown: some 18% with an inconclusive outcome. Rule as the data show it: active = normalized growth mostly below about 0.91 (no sharp cut-off); inconclusive = no clear call, values can overlap the other calls; inactive = mostly above about 0.92. Some of the results follow.

Test: chemical genetic growth profiling, strain panel (AID 1159580);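 also: tested at 20 µM; growth read once vehicle control cultures reached saturation at 30 °C; 1 = growth at the plate median or of vehicle wells; lower values mean less growth of the strain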
Details: S. cerevisiae deletion strains, growth OD

Measured: normalized growth

C[C@H]1OC(O[C@H]2[C@@H](O)CC(O[C@H]3[C@@H](O)C[C@H](O[C@H]4CC[C@]5(C)C6CC[C@]7(C)[C@@H](C8=CC(=O)OC8)[C@@H](O)C[C@]7(O)[C@@H]6CC[C@@H]5C4)O[C@@H]3C)O[C@@H]2C)C[C@H](O)C1O (some centres not stated)
inactive: locus YBR021W, strain FUR4, stronger effect = lower value 0.986 | locus YBR229C, strain ROT2, stronger effect = lower value 1.01 | locus YCL029C, strain bik1, stronger effect = lower value 0.989 | locus YDL035C, strain GPR1, stronger effect = lower value 0.992 | locus YDL074C, strain BRE1, stronger effect = lower value 1.01 | locus YDL101C, strain DUN1, stronger effect = lower value 1 | locus YDL134C, strain PPH21, stronger effect = lower value 1.01 | locus YDL185W, strain tfp1, stronger effect = lower value 0.981 | locus YDL192W, strain arf1, stronger effect = lower value 0.988 | locus YDR101C, strain arx1, stronger effect = lower value 0.991 | locus YDR150W, strain NUM1, stronger effect = lower value 1.02 | locus YDR162C, strain NBP2, stronger effect = lower value 1 | locus YDR318W, strain mcm21, stronger effect = lower value 1.01 | locus YDR388W, stronger effect = lower value 0.999 | locus YDR502C, strain sam2, stronger effect = lower value 0.987 | locus YEL061C, strain CIN8, stronger effect = lower value 0.999 | locus YER110C, stronger effect = lower value 0.986 | locus YER155C, strain BEM2, stronger effect = lower value 0.985 | locus YER167W, strain BCK2, stronger effect = lower value 0.99 | locus YGL078C, strain dbp3, stronger effect = lower value 0.981 | locus YGL086W, strain mad1, stronger effect = lower value 0.965 | locus YGL248W, strain PDE1, stronger effect = lower value 1.01 | locus YGR135W, strain pre9, stronger effect = lower value 1.01 | locus YGR229C, strain SMI1, stronger effect = lower value 0.998 | locus YGR252W, strain gcn5, stronger effect = lower value 1.02 | locus YHR030C, strain SLT2, stronger effect = lower value 1 and 1.03 | locus YHR079C, strain IRE1 (second series), stronger effect = lower value 0.998 | locus YHR079C, strain IRE1, stronger effect = lower value 1.03 | locus YHR094C, strain hxt1, stronger effect = lower value 0.989 | locus YHR129C, strain ARP1, stronger effect = lower value 0.999 | locus YHR200W, strain rpn10, stronger effect = lower value 1 | locus YIL066C, strain RNR3, stronger effect = lower value 1 | locus YIL073C, strain SPO22, stronger effect = lower value 1.01 | locus YIL125W, strain kgd1, stronger effect = lower value 0.981 | locus YIR030C, strain dcg1, stronger effect = lower value 0.989 | locus YJL095W, strain BCK1, stronger effect = lower value 1.01 and 1 | locus YJL134W, strain LCB3, stronger effect = lower value 1 | locus YJL168C, strain set2, stronger effect = lower value 0.996 | locus YJL187C, strain SWE1 (second series), stronger effect = lower value 1.02 | locus YJR043C, strain POL32, stronger effect = lower value 1.01 | locus YJR066W, strain TOR1, stronger effect = lower value 0.965 | locus YKL009W, strain mrt4, stronger effect = lower value 0.927 | locus YKL068W, stronger effect = lower value 0.994 | locus YKL085W, strain MDH1 (second series), stronger effect = lower value 0.988 | locus YKL085W, strain MDH1, stronger effect = lower value 0.988 | locus YKR001C, strain vps1, stronger effect = lower value 0.986 | locus YLR039C, strain RIC1, stronger effect = lower value 1.06 | locus YLR058C, strain SHM2, stronger effect = lower value 1 | locus YLR102C, strain apc9, stronger effect = lower value 0.99 | locus YLR113W, strain HOG1, stronger effect = lower value 0.975 | locus YLR262C, strain YPT6, stronger effect = lower value 1.04 | locus YLR268W, strain sec22, stronger effect = lower value 0.99 | locus YLR330W, strain CHS5, stronger effect = lower value 0.994 | locus YLR342W, strain FKS1 (second series), stronger effect = lower value 1.02 | locus YLR371W, strain rom2, stronger effect = lower value 0.989 | locus YLR418C, strain cdc73, stronger effect = lower value 0.998 | locus YML016C, strain PPZ1, stronger effect = lower value 1.01 | locus YML032C, strain rad52, stronger effect = lower value 1.01 | locus YML124C, strain tub3, stronger effect = lower value 1 | locus YMR078C, strain ctf18, stronger effect = lower value 1 | locus YMR223W, strain ubp8, stronger effect = lower value 1.01 | locus YMR263W, strain SAP30, stronger effect = lower value 1.01 | locus YMR307W, strain GAS1, stronger effect = lower value 1.05 | locus YNL067W, strain RPL9B, stronger effect = lower value 1.01 | locus YNL183C, strain NPR1, stronger effect = lower value 0.989 | locus YNL233W, strain BNI4, stronger effect = lower value 0.995 | locus YNL250W, strain rad50, stronger effect = lower value 0.983 | locus YNL271C, strain bni1, stronger effect = lower value 0.99 | locus YNL298W, strain CLA4, stronger effect = lower value 0.989 | locus YNL307C, strain MCK1, stronger effect = lower value 0.993 | locus YNL322C, strain KRE1, stronger effect = lower value 1.01 | locus YNR052C, strain pop2, stronger effect = lower value 0.999 | locus YOL012C, strain htz1 1.48 | locus YOL147C, strain pex11, stronger effect = lower value 0.984 | locus YOR061W, strain CKA2, stronger effect = lower value 1.01 | locus YOR069W, strain VPS5, stronger effect = lower value 0.995 | locus YOR136W, strain idh2, stronger effect = lower value 0.98 | locus YOR144C, strain elg1, stronger effect = lower value 0.995 | locus YOR184W, strain ser1, stronger effect = lower value 0.983 | locus YOR231W, strain MKK1, stronger effect = lower value 0.995 | locus YOR316C, strain cot1, stronger effect = lower value 0.994 | locus YPL256C, strain CLN2, stronger effect = lower value 1.03 | locus YPR119W, strain clb2, stronger effect = lower value 0.996 | locus YPR141C, strain kar3, stronger effect = lower value 0.99 | locus YPR163C, strain tif3, stronger effect = lower value 0.995 | locus YPR167C, strain met16, stronger effect = lower value 0.994 | strain wtn01, stronger effect = lower value 0.98
